About 8,600 (12%) of roughly 69,000 compounds showed an effect of 50% or more. This excerpt belongs to a sample that is enriched for strong results.
System: Plasmodium berghei
Assay: Screen against P. berghei liver stage (PbLuc), transformed with Luciferase, at 10uM
Assay type: functional, HepG2
Details: tested at 10 uM

| Structure (SMILES) | INHIBITION |
| --- | --- |
| COCCN1CCCC(c2ncc(C(=O)N(C)C)c(C)n2)C1 (stereo not given) | 9.98% |
| O=C(CS(=O)(=O)Cc1ccccc1)NC1CCCCNC1=O (stereo not given) | 5.7% |
| CCOc1ccc(C2CCCN2Cc2nnnn2C2CC2)cc1 (stereo not given) | 48.2% |
| Cc1cccn2c(=O)cc(OC(=O)c3ccccc3)nc12 | -19.7% |
| Cc1noc(C)c1CCC(=O)N[C@@H]1CCC[C@@H](Oc2cccnc2)[C@@H]1O | -27.1% |
| CNc1cc(C2CCCN2Cc2ccc(OCC(=O)O)cc2)ccn1 (stereo not given) | -17.7% |
| Cc1nc(CN2CCC(O)(c3ccccc3F)CC2)c2ccccn12 | 23.9% |
| CC(C)c1cc(Br)ccc1NC(=O)NCC(O)CO (stereo not given) | 25.4% |
| CCS(=O)(=O)CCNC(=O)c1ccc(-c2ccc(C)cc2)cc1F | 8.47% |
| CC(NC(=O)NCCCN1CCCCCC1)c1nncn1C (stereo not given) | 30.2% |
| CCCNC(=O)NC(=O)CN1CCN(Cc2nccn2CC)CC1 | 5.308% |
| CN(Cc1cccnc1)C(CO)c1cccc(Br)c1 (stereo not given) | 85.2% |
| CC(=O)NCc1cccc(-n2ccnc2-c2cccc(C(=O)O)c2)c1 | 62.1% |
| CCc1nnsc1C(=O)N1CCCN(Cc2ccc(C)cc2)CC1 | 29.4% |
| O=C(CN1CCCS1(=O)=O)Nc1cccc(COC2CCCCC2)c1 | 55.5% |
| COCCN1C(=O)[C@@H]2CC[C@H]1CN(Cc1nnc(C3CC3)o1)C2 | 16.2% |
| Cc1cnccc1-c1cnn(CCNC(=O)c2ccncc2)c1C1CC1 | 48% |
| Cc1nocc1C(=O)N1CCOC2(COCCN(CC3CC3)C2)C1 (stereo not given) | 1.7% |
| O=C(c1cnccn1)N1C[C@@H]2CCN(c3cnccn3)C[C@@H]2C1 | 35.8% |
| CC1(c2ccc(Br)cc2)CC(=O)N(CC(N)=O)C1=O (stereo not given) | 51.8% |
| COc1ccc2c(C)c(C(=O)NC3CCCOC3)oc2c1 (stereo not given) | 60.9% |
| CCn1ncc2c1C(COC)CN(Cc1ccc(OC)cc1)C2 (stereo not given) | 42.1% |
| Cc1ccc(C(=O)NS(=O)(=O)Cc2ccc(F)cc2)cc1S(C)(=O)=O | 41.6% |
| CNC(=O)C1(CCCc2ccncc2)CCCCN1 (stereo not given) | -4.51% |
| CCC1CC(=O)NCc2nc3sc(C)cn3c21 (stereo not given) | 53.3% |
| Cc1ncc(-c2ccccn2)c(CCNC(=O)CCC2CCCO2)n1 (stereo not given) | 28.5% |
| CCOc1ccccc1N1CCN(CC2(O)CCCNC2)CC1 (stereo not given) | 29.2% |
| COc1nn(C)cc1C(=O)N1CCC(c2ccccc2)C1 (stereo not given) | 11.8% |
| O=C(c1ccncc1F)N1CC2CC1(C(=O)N1CCCC1)C2 | 58% |
| O=C(Nc1ccc(CCN2CCOCC2)cc1)C1CCCC1 | -7.85% |

From ChEMBL document CHEMBL4513216, “Probing the Open Global Health Chemical Diversity Library for Multistage-Active Starting Points for Next-Generation Antimalarials” (ACS Infect Dis, 2020)
